Results on 107 compounds are retold here after ChEMBL document CHEMBL4513216, “Probing the Open Global Health Chemical Diversity Library for Multistage-Active Starting Points for Next-Generation Antimalarials” (ACS Infect Dis, 2020).

About 2,700 (4%) of roughly 68,000 compounds showed an effect of 50% or more. What follows is part of a selection rich in strong results, with near analogues and random picks from the rest.

The test concerns Plasmodium berghei. The experiment in a line: Screen against P. berghei liver stage (PbLuc), transformed with Luciferase, at 2uM. The format is functional, HepG2. To be noted: tested at 2 uM.
`O=C(NCC(=O)N1CCc2ccccc2C1)c1cnccn1`: the INHIBITION is 23.94%.

Consider `CC(C)(CO)Nc1cc(-c2cn[nH]c2)ncn1`, for which the INHIBITION was found to be 6.03%.

In the case of `Cc1cnn(CC2CCCN2CC(=O)Nc2nc(C)cs2)c1` (configuration not stated), the INHIBITION is listed as -54.73%. As for `Cc1cnn(CC2CCCCN2CC(=O)Nc2nc(C)cs2)c1` (configuration not stated), the INHIBITION amounted to 67.69%. As for `CCCn1nccc1NC(=O)CN1CCCC1Cn1cc(C)cn1` (configuration not stated), the INHIBITION is 50.32%.

For `CCCn1nccc1NC(=O)CN1CCCC1Cn1cccn1` (configuration not stated), the INHIBITION was 33.9%.

Consider `CCCn1nccc1NC(=O)CN1CCC[C@H]1CO`, for which the INHIBITION is recorded as 13.53%. Regarding `Cc1cnn(CC2CCCCN2CC(=O)Nc2nncs2)c1` (configuration not stated), the INHIBITION is listed as 23.65%. The value for `Cc1cc(O)n(-c2ccccc2Cl)c(=O)c1C#N` was 3.1%; that for `O=C1NCCCCC1NS(=O)(=O)N1CCCCCC1` (configuration not stated) was -4.89%; that for `CC(C)N1CC[C@H]2[C@H](C[C@@H](Cn3cncn3)N2c2nccs2)C1` was 27.61%. On to `CC(C)(C)c1nnc(CN2CCOC(Cn3cccn3)C2)o1` (configuration not stated), for which the INHIBITION is 11.18%.

Consider `CN(C)C(=O)c1cccc(CN2CCOC(Cn3cccn3)C2)c1` (configuration not stated), for which the INHIBITION was -21.39%. Consider `Fc1ccc(-c2nnc(CN3CCOC(Cn4cncn4)C3)o2)cc1` (configuration not stated), for which the INHIBITION is on record as -77.99%.

As to `Cc1ccc(-c2nnc(CN3CCOC(Cn4cccn4)C3)o2)cc1` (configuration not stated), the INHIBITION was -47.05%.

On to `CN(C)C(=O)c1cccc(CN2CCOC(Cn3cncn3)C2)c1` (configuration not stated), for which the INHIBITION was found to be 74.35%. Regarding `CC(C)(C)c1nnc(CN2CCCC(Cn3cncn3)C2)o1` (configuration not stated), the INHIBITION is 15.31%. The value for `Cc1cnn(CC2CN(Cc3cccc(C(=O)N(C)C)c3)CCO2)c1` (configuration not stated) was 18.46%; that for `Cc1ccc(-c2nnc(CN3CCOC(Cn4cncn4)C3)o2)cc1` (configuration not stated) was 51.46%; that for `CC(C)(C)c1nnc(CN2CCOC(Cn3cncn3)C2)o1` (configuration not stated) was 62.13%. The same measure for `COc1ncc(NCc2cccc(C#N)c2)cc1C(N)=O`: -7.69%. Consider `O=C(N1CCCC1)N1CCOCC2(CCN(Cc3cccs3)C2)C1` (configuration not stated), for which the INHIBITION was 25.31%. Consider `O=C(CN1C(=O)CCC1=O)N1CCC(CSCc2ccco2)CC1`, for which the INHIBITION was 44.23%. As for `CN1CCN(c2ncc3c(c2C(=O)O)CCN(C2CCOC2)C3)CC1` (configuration not stated), the INHIBITION is given as 21.28%. `Cc1cccc(C(=O)N2CCCCC2c2[nH]ncc2S(C)(=O)=O)c1` (configuration not stated): the INHIBITION is recorded as 52.69%. In the case of `CCC(=O)NCc1cc(Br)c(OC)c(OC)c1`, the INHIBITION is -11.19%. As for `Fc1ccc(CN2CCc3ncnc(C4CC4)c3CC2)cc1`, the INHIBITION was -12.06%. In the case of `CCc1nnc2n1CCN(CC(=O)Nc1cc(C)nn1C)C2`, the INHIBITION came out at 12.81%. The same measure for `CN(CCNC(=O)N1CCN(Cc2ccon2)CC1)c1ccccc1`: -5.97%.

Consider `Cc1noc(C)c1C(=O)N1CC[C@H]2C[C@@H](c3nccs3)O[C@@H]2C1`, for which the INHIBITION amounted to -17.88%. Turning to `CN(C)CCCNC(=O)c1cc(-c2ccc3c(c2)CCO3)n[nH]1`, the INHIBITION is recorded as -4.01%. In the case of `CCc1nc(N2CCCC(O)(CO)CC2)ncc1C` (configuration not stated), the INHIBITION is reported as 32.1%. On to `CNS(=O)(=O)c1ccc(CNC(=O)N(C)C(C)COC)cc1` (configuration not stated), for which the INHIBITION is -30.49%. With `COCCNC(=O)NCCCOC1CCCc2ccccc21` (configuration not stated), the INHIBITION is 58.9%.

Take `COCCN(C(=O)c1cc(C)no1)c1ccc(C#N)cc1`: the INHIBITION is -43.03%.

Regarding `CCn1nc(C)c2nc(C(C)C)nc(NCc3ccccn3)c21`, the INHIBITION came to -11.34%. On to `CC(C)c1cc(CN(C)C(=O)CN2CCCCC2=O)no1`, for which the INHIBITION stood at -11.61%. Consider `CCN1CCc2cc(-c3cncn3CC(=O)NC(C)(C)C)ccc21`, for which the INHIBITION is recorded as 25.72%. Take `CNc1nc(C(=O)N2CCn3nc(C(=O)OC)cc3C2)cs1`: the INHIBITION was -0.15%. `O=C([C@H]1COC[C@H]2CN(c3ccncn3)C[C@H]21)N1CCCC1`: the INHIBITION was determined as 53.55%. As to `Cc1nc(CNC(=O)NC(C)c2ccc3c(c2)OCCCO3)cs1` (configuration not stated), the INHIBITION is -10.62%. `CS(=O)(=O)N1CC(c2n[nH]c3ncccc23)C1`: the INHIBITION is 31.98%.

`O=C(O)C(c1ccc2c(c1)OCO2)N1CCCC1` (configuration not stated): the INHIBITION stood at 4.53%. The value for `COc1cccn(Cc2nnc(-c3cccnc3)o2)c1=O` was -16.19%; that for `O=C(NCC1CCCOC1)c1ccc(-c2ccccc2)[nH]c1=O` (configuration not stated) was 4.96%. `CC(C)NC(=O)N1CC(=O)c2sc(Nc3ccc(C#N)cc3)nc2C1`: the INHIBITION is recorded as -42.69%. As to `CS(=O)(=O)c1ccc(Cl)c(NC(=O)NCCC2=CCCCC2)c1`, the INHIBITION stood at 36.66%. The same measure for `COCCSCC(=O)NCc1ccc(N(C)C)nc1`: 1.8%; for `CN1CCC(N(C)CCC(=O)N2CCC(Cc3ccc(F)cc3)CC2)C1` (configuration not stated): 20.36%. Turning to `O=C(C1CCCC1)N1CCC2(CC1)OCCO2`, the INHIBITION is -29.58%.

For `CCC(O)CN1CCN(C(=O)c2ccc(Cn3cccc3)cc2)CC1` (configuration not stated), the INHIBITION turned out to be -25.46%.

On to `Fc1ccc(C2CN(CCc3ccncc3)CCO2)cc1` (configuration not stated), for which the INHIBITION was found to be 13.26%. The value for `Cc1cc(C)n(C2CCCN(C(=O)c3ccc(N(C)C)nc3)C2)n1` (configuration not stated) was -35.65%; that for `CN(Cc1c(F)cccc1Cl)C(=O)c1cnn(CCN2CCCCC2)c1` was 60.04%; that for `CCC(O)Cn1nc(CCSC)nc1-c1ccc2[nH]ccc2c1` (configuration not stated) was 20.45%. Consider `Cc1ccc(C2CN(C(=O)NCc3nnc4ccccn34)CCO2)o1` (configuration not stated), for which the INHIBITION came out at 26.03%. Consider `Cn1ccnc1CN1CCN(Cc2ccc(C#N)cc2)CC1`, for which the INHIBITION is -19.95%. For the compound `CS(=O)(=O)NC1CC(=O)N(c2ccccc2Cl)C1` (configuration not stated), the INHIBITION is given as 34.28%. The same measure for `CS(=O)(=O)NCC1CCCN(C(=O)Nc2cccc3ccccc23)C1` (configuration not stated): 58.93%; for `Cc1ccnc(C2CCN(c3ccnc(C)n3)C2)n1` (configuration not stated): 17.24%. The same measure for `c1csc(CNCC2COCc3c(-c4ccoc4)nnn3C2)n1` (configuration not stated): -45.9%; for `CN(Cc1ccn[nH]1)Cc1c[nH]nc1-c1ccc(F)cc1`: -35.45%.

On to `CC(CO)NC(=O)Nc1ccc(CC#N)cc1` (configuration not stated), for which the INHIBITION is 20.32%. Turning to `CC(C)CN1CCC(C(=O)Nc2cc(C(F)(F)F)c[nH]c2=O)CC1`, the INHIBITION amounted to -68.89%. The same measure for `NC(=O)C(NC1CCN(CC2CCCCC2)CC1)c1ccccc1` (configuration not stated): 15.27%; for `COc1c(C2CCCN2C(=O)c2csc(C3CC3)n2)c(C)nn1C` (configuration not stated): 15.13%; for `CC(C)CC(C)N(C)C(=O)CCn1cccn1` (configuration not stated): 62.51%.

Turning to `Cn1cc(-c2cc(C(F)F)n3nc(CCC(=O)O)nc3n2)cn1`, the INHIBITION is 48.58%. With `N#Cc1cccc(N2CC3(CCN(C(=O)c4ccncc4)C3)CC2=O)c1` (configuration not stated), the INHIBITION was 53.77%. The value for `COCC(=O)N1CC[C@H]2C[C@H](c3nnc(C4CC4)o3)O[C@@H]2C1` was 50.61%; that for `COC(=O)CCCNC(=O)Nc1ccccc1OC` was -3.99%; that for `CC(NC(=O)NCCCN(C)C)c1ccc2c(c1)CCC(=O)N2` (configuration not stated) was 2.08%. Turning to `CS(=O)(=O)NCc1cncc2c1CCN(CC1CCOC1)C2` (configuration not stated), the INHIBITION amounted to 52.05%. The value for `Cc1ccc(CCNC(=O)Cn2nc(C)n(Cc3ccccc3)c2=O)o1` was -9.48%.

Take `O=C(O)c1c(NC2CCC2)ncc2c1CCN(C1CCOC1)C2` (configuration not stated): the INHIBITION is 45.12%. For `Cc1ncc(CN(C)C(=O)Nc2cccc(CN3CCOC3=O)c2)s1`, the INHIBITION is listed as 56.2%. With `Cc1nc2c(C)cccc2cc1C(=O)N1CCC2(CCN(C)CC2)C1`, the INHIBITION came to -30.77%. The value for `O=C(C1CC1)N1CCCC1c1nnc2n1CCCCC2` (configuration not stated) was 58.29%; that for `CCc1ncncc1C(=O)N1CCCN(Cc2ccc(C)cc2)CC1` was -8.84%; that for `CCN(CCO)C(=O)C1CCC(=O)N(CCc2cccc(F)c2)C1` (configuration not stated) was 30.62%. Regarding `Cc1ccsc1C(=O)N1CC(C(=O)NCC2CC2)C2(CCOCC2)C1` (configuration not stated), the INHIBITION is given as 2.41%. Regarding `c1cnc(N2CC[C@@H](OCC3CC3)[C@@H]2Cc2cccnc2)nc1`, the INHIBITION stood at 23.21%. `COc1ccc(CN2CCC3(CC(=O)N(c4cccc(F)c4)C3)C2)cc1` (configuration not stated): the INHIBITION was 40.4%.

Consider `CS(=O)(=O)NCC1CCCN(C(=O)Nc2ccccc2F)C1` (configuration not stated), for which the INHIBITION stood at -5.61%. As to `COC1CCN(CCNC(=O)NC(C)c2cccc(Cl)c2)CC1` (configuration not stated), the INHIBITION is reported as -23.58%. Consider `CN(Cc1cccnc1)CC1CN(C(=O)C2CC2)Cc2nccn2C1` (configuration not stated), for which the INHIBITION is 6.8%. For `COc1cc(F)c(-n2cnc(CCNC(C)=O)c2)cc1F`, the INHIBITION is listed as 60.13%. `NC(=O)C(NC1CCN(Cc2ccc(F)cc2)CC1)c1ccccc1` (configuration not stated): the INHIBITION is given as -15.03%. The value for `Cc1nn(C)c(N2CCOCC2)c1CNC1CCC(O)CC1` (configuration not stated) was -5.7%. As to `CC(NC(=O)NCCS(C)(=O)=O)c1ccc2c(c1)CCC(=O)N2` (configuration not stated), the INHIBITION is reported as 60.13%.

`O=C(c1cccc(C2CCNC2)c1)N1CCC(c2ccncc2)CC1` (configuration not stated): the INHIBITION is -0.41%. Regarding `Cc1ccc(-n2ccnc2)c(C(=O)NCCOCC(F)(F)F)c1`, the INHIBITION is on record as 16.98%. Consider `Cc1cc(C[C@@H]2COC[C@@H]2NC(=O)CN2CCc3ccccc3C2)on1`, for which the INHIBITION is 54.49%. As for `Cc1cc(C(=O)NCC2COCc3c(C)nnn3C2)no1` (configuration not stated), the INHIBITION worked out at 14.39%. On to `Cn1nc(C2CCN(C(=O)c3cnccn3)C2)cc1CCO` (configuration not stated), for which the INHIBITION is given as -18.15%. As for `CCc1nnc2n1CCN(CC(=O)Nc1cc(C)on1)C2`, the INHIBITION is given as 13.91%. `COCCOCC(=O)NCCCOC1CCCc2ccccc21` (configuration not stated): the INHIBITION worked out at 12.22%. `CS(=O)(=O)CCN(CC1CCCO1)C1CCCC1` (configuration not stated): the INHIBITION came to 56.53%. As to `Cc1cccc(C(=O)N2CCCC(Cc3cncc4ccccc34)C2)n1` (configuration not stated), the INHIBITION is 33.77%. In the case of `Cc1nccc(N2CCCC(C)(C(=O)NC3CCCC3)C2)n1` (configuration not stated), the INHIBITION was 1.42%. As for `O=C(c1cccnc1)N1CCCC1c1cc[nH]n1` (configuration not stated), the INHIBITION was determined as 40.31%. For `O=C([C@H]1C[C@H]2OCC[C@H]2N(CC2CCOCC2)C1)N1CCCCO1`, the INHIBITION came to 26.31%.

Turning to `CC1c2ncc(COc3cccnc3)n2CCN1C(=O)C1=CCCC1` (configuration not stated), the INHIBITION is -7.05%. As for `Cc1ccc(CN2CCC3(CC(C(=O)NC4CCC4)=NO3)C2)o1` (configuration not stated), the INHIBITION was -27.21%. In the case of `Cc1nnc(N2CCOC(C)(C(=O)N(C)C)C2)c2ccccc12` (configuration not stated), the INHIBITION is 29.68%. Take `CC(C)C(=O)NCCNC(=O)C(C)OCC(F)(F)F` (configuration not stated): the INHIBITION came out at 57.76%. As for `CN(CCc1ccccc1)C(=O)c1cc(CN2CCC(O)CC2)on1`, the INHIBITION was -10.41%.
